# The list is not random: actives were taken first. Their share in the collection is about 1.2%.
# NTR1 agonist – activates human neurotensin receptor 1; P30989; NTR1-U2OS beta-arrestin-GFP spot imaging, agonist mode; activation, % at 20 µM; 0.17% of 330,000 active;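 active means activation at or above 40% of the spot to cytoplasm intensity ratio, with at least 20 cells analyzed; inconclusive means wells under 20 cells, flagged as cytotoxic or low count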;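 further: 0% = DMSO without peptide and 100% = 100 nM NTR1 peptide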
# beta cell repl – induces beta-cell replication in MIN6 cells; proliferation, % at 10 µM; 0.29% of 330,000 active; MIN6 cells proliferation, ATPlite luminescence, 48 h; cells starved in 0.2% serum; 100% = growth in 10% serum;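 active means compounds whose signal lies at least 3.5 SD above the mean of all wells on their plate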;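 further: 0% = DMSO-treated cells in low-serum medium and 100% = 10% serum control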
# GRK2 aptamer HTS – inhibitors of human GRK2 displacing RNA aptamer; P25098; bead flow cytometry, FAM-aptamer displacement from GRK2; inhibition of aptamer binding, % at 10 µM; 0.59% of 330,000 active; AID 488847;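 active means inhibition of aptamer binding above 40%, roughly 3 SD of noise, on plates passing a quality check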;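 further: median bead fluorescence of bound FAM aptamer so fluorescent compounds give negative values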
# Target sequence (P25098 whole entry, looked up): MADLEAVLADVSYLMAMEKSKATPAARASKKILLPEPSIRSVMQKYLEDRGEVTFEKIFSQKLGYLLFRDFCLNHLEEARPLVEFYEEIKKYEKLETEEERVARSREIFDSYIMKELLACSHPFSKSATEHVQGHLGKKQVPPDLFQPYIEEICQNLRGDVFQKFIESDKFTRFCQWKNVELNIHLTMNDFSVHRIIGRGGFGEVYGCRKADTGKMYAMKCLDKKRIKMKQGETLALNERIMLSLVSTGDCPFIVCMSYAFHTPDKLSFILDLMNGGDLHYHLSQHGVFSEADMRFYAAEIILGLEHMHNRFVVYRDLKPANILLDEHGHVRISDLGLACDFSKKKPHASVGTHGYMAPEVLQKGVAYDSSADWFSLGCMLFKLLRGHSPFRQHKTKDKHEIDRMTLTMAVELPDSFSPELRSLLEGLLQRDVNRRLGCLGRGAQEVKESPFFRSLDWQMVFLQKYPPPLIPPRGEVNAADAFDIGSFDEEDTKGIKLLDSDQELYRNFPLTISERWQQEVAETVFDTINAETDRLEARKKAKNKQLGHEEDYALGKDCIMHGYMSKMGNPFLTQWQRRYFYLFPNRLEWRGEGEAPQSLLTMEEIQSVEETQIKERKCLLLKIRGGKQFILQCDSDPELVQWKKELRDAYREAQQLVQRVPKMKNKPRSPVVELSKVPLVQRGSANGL
# Platelet DG rel – modulates dense granule release in human platelets. human platelet-rich plasma, SFLLRN dense granule ATP release, luminescence. inhibition, %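 (compounds screened at 7.5 µM in platelet-rich plasma)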. 0.22% of 300,000 active. AID 1663;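 active means mean replicate score, as percent of positive control, at or above 50; inconclusive means mean below 50 but at least one replicate at or above 50; inactive means mean and every replicate below 50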
# GRK2 inh confirm – human GRK2 inhibition confirmation, cherry pick 1; shares compounds with GRK2 aptamer HTS; AID 504451; bead-bound GRK2, FAM-aptamer displacement, flow cytometry; aptamer displacement, % at 10 µM; 4% of 2,000 active;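 active means aptamer displacement above 40%, near three times the noise of non-fluorescent compounds, on plates passing quality checks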;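 further: negative values mostly reflect intrinsic compound fluorescence rather than true enhancement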
# Aptamer quench 1 – fluorescent aptamer quenching in GRK2 counter-screen dose response. AID 504521. fluorescence change (kMESF span), kMESF (concentration not given with the values). Fluorescent RNA aptamer beads, flow cytometry; stronger effect = higher value. shares compounds with GRK2 aptamer HTS. 110 tested, under 10 active;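 active means compounds whose bead fluorescence drops by more than 37 kMESF across the dose range, marking them as dye quenchers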
# FAM quench CP1 – aptamer fluorescence quenching in GRK2 counter-screen | fluorescence response (% of DMSO), % at 10 µM | Carboxyfluorescein RNA aptamer on beads, flow cytometry quenching; stronger effect = lower value | 2,000 tested, under 10 active | shares compounds with GRK2 aptamer HTS | AID 504580;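 active means compounds that quench the bead-bound fluorescent RNA probe, cutting fluorescence to under half of the solvent control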;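 further: counterscreen run without GRK2 so only probe quenching by compound is measured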
# GRK2 confirm 2 – confirmation of human GRK2 inhibitors binding RNA aptamer site; inhibition of aptamer binding, % at 10 µM; 360 tested, under 10 active; shares compounds with GRK2 aptamer HTS; bead-bound GRK2, FAM-aptamer displacement, flow cytometry;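 active means inhibition of aptamer binding above 40%, about triple the noise seen with nonglowing compounds, on plates passing quality control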;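 further: negative values mostly come from compounds that fluoresce themselves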
# FAM quench CP2 – quenches fluorescent RNA aptamer, GRK2 hit artifact; shares compounds with GRK2 aptamer HTS; carboxyfluorescein RNA aptamer beads, flow cytometry quenching; stronger effect = lower value; fluorescence response vs DMSO, % at 10 µM; 360 tested, under 10 active; AID 588494;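 active means response vs DMSO under 50%, meaning signal dropped by over half, treated as fluorescence quencher; inconclusive means no clear call, values can overlap the other calls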;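 further: labelled aptamer on streptavidin beads without GRK2 as a quench counter-screen; 100% = bead fluorescence of DMSO wells and lower means quenching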
# Starred values were filed as active, the others as inactive; ? = inconclusive; nt = no result given.
SMILES,NTR1 agonist,beta cell repl,GRK2 aptamer HTS,Platelet DG rel,GRK2 inh confirm,FAM quench CP1,others
CC(C)Cc1nnc(NC(=O)CCS(=O)(=O)c2ccc(Cl)cc2)s1,1,-6,0,7,-5,96,
Cc1cccc(C)c1NC(=O)CNC(=O)c1ccc2ccccc2n1,-2,-2,0,nt,nt,nt,
CC1(c2ccccc2)NC(=O)N(CC(=O)Nc2nnc(C3CC3)s2)C1=O (configuration not stated),-1,2,2,7,nt,nt,
CN(C)S(=O)(=O)c1cccc(COc2ncnc3c(Cl)cc(Cl)cc23)c1,5,1,90*,-2,0,102,
Cc1ccc2nc(SCC(=O)Nc3ccc4c(c3)OCCO4)[nH]c2c1,0,0,1,-1,nt,nt,GRK2 confirm 2=19;FAM quench CP2=101
C/C(=N\N=C(N)N)c1ccc(Cl)cc1Cl,-1,-5,0,-2,nt,nt,
Brc1csc(/C=N/Nc2nc3ccccc3s2)c1,24,0,1,6,nt,nt,
CC(=O)NN1C(=O)/C(=C2/Sc3ccc(Cl)cc3N2C)SC1=S,1,-4,0,-1,nt,nt,
CCOc1ccc(N(CC(=O)NC2CCCCC2)C(=O)Cn2nnc(-c3ccc(C)o3)n2)cc1,1,-1,nt,4,nt,nt,
O=C(CSc1nccc(=O)[nH]1)NCc1ccco1,0,-4,37,0,nt,nt,
COc1cccc(CSc2nccn2C)c1,-1,2,0,1,nt,nt,
COC(=O)c1ccsc1NC(=O)CCS(=O)(=O)c1ccccc1,0,-7,3,-17,nt,nt,
Cc1cc(C)cc(NC(=O)c2cccc(NC(=O)c3ccco3)c2)c1,0,1,0,-7,-1,90,
C=CCn1c(SCC(=O)c2ccc(O)c(O)c2)nnc1-c1cccc(OC)c1,0,-1,2,nt,nt,nt,
CCCOc1ccc(/C=C2/C(=O)ON=C2C)cc1OCC,10,-2,3,-2,nt,nt,
Cc1nc(N)nc(N)c1CCCc1ccc(Cl)c(Cl)c1,4,-3,0,4,nt,nt,
O=C(c1ccc(Sc2cccc(Cl)c2)c([N+](=O)[O-])c1)N1CCN(c2ccccn2)CC1,1,-3,2,1,nt,nt,
COc1ccc(OC)c(C2=NS(=O)(=O)N(C)C(C(=O)Nc3ccc(F)cc3F)=C2)c1,1,-2,0,-11,nt,nt,
Cc1ccc(S(=O)(=O)N2CCOCC2)cc1NC(=O)COC(=O)c1ccc2c(c1)OCO2,1,-3,100*,-2,4,67,
CC1CCN(C(=O)C(Cc2ccccc2)n2cccc2)CC1 (configuration not stated),1,1,56*,30,3,100,
O=C(CSc1nnc(NC(=O)Cc2ccccc2)s1)NCc1ccco1,-1,-2,60*,8,-1,92,
CCOC(CNC(=O)C1CCN(S(=O)(=O)c2ccc3nc4c(c(C(=O)O)c3c2)CCCCC4)CC1)OCC,2,0,1,-4,nt,nt,
COCCN(C(=O)COC(=O)CCC(=O)c1cccs1)c1c(N)n(Cc2ccccc2)c(=O)[nH]c1=O,0,1,2,17,nt,nt,
CC1CN(S(=O)(=O)c2cccc(C(=O)Nc3ccc(S(=O)(=O)NC4=NCCCCC4)cc3)c2)CC(C)O1 (configuration not stated),0,-3,0,-6,-3,98,
O=C(O)Cn1nnc(-c2cccs2)n1,-1,-1,89*,-1,-2,100,
SMILES,NTR1 agonist,beta cell repl,GRK2 aptamer HTS,Platelet DG rel,GRK2 inh confirm,FAM quench CP1,others
O=C(CCCN1C(=O)/C(=C/c2cccs2)SC1=S)Nc1cccc(C(=O)O)c1,2,1,95*,0,1,101,
COc1ccccc1S(=O)(=O)Cc1ccc(C(=O)NC(C)c2ccc3c(c2)OCCO3)o1 (configuration not stated),0,-1,2,-2,1,99,
Cc1ccc(Nc2nc(N)c([N+](=O)[O-])c(NCc3ccco3)n2)cc1C,12,0,8,-3,nt,nt,
CCOC(=O)/C=C/C(=O)OCC(=O)NCc1ccccc1,-2,1,3,-1,nt,nt,
CC(Cl)C(=O)Nc1ncc(C(F)(F)F)cc1Cl (configuration not stated),1,1,52*,-3,-1,101,
C#C[C@]1(OC(C)=O)CCC2C3CCC4=CC(=O)CC[C@@H]4C3CC[C@@]21C (some centres not stated),1,-1,1,-3,nt,nt,
CN(C(=O)COC(=O)c1cccnc1Nc1cccc(C(F)(F)F)c1)C1CCS(=O)(=O)C1 (configuration not stated),3,1,0,-5,-3,98,
Cc1nc(NC(=O)COC(=O)/C=C/c2ccco2)c(Cl)cc1Cl,1,5,21,nt,nt,nt,
O=C(O)C1Nc2c(O)cc(Cl)c([N+](=O)[O-])c2C2C=CCC12 (configuration not stated),-1,-2,69*,-5,68*,95,Aptamer quench 1=-0.6
CCOC(=O)c1c(-c2ccc(F)cc2)csc1NC(=O)C1CC=CCC1C(=O)O (configuration not stated),1,-1,95*,-1,5,98,
COc1ccc(C)cc1S(=O)(=O)N1CCCC(C(=O)N2CCOCC2)C1 (configuration not stated),0,-4,5,-5,nt,nt,
O=C(O)CC(CC(=O)Nc1nncs1)c1ccccc1 (configuration not stated),-1,0,49*,-3,0,100,
COc1cc(CC(=O)OCC(=O)NC2CCCC2)cc(OC)c1OC,0,0,3,nt,nt,nt,
CC(C)c1ccc(OC(=O)c2cccc(S(=O)(=O)N3CCN(C)CC3)c2)cc1,2,0,0,11,nt,nt,
NC(=O)c1ccsc1NC(=O)COC(=O)c1ccc([N+](=O)[O-])o1,7,-4,80*,nt,-3,99,
O=C(NCCc1cccnc1)C1CCC(=O)N(Cc2ccc(Cl)cc2)C1 (configuration not stated),0,-2,nt,-9,nt,nt,
NC(=O)c1ccccc1NC(=O)c1ccoc1,0,-1,3,-28,nt,nt,
O=C(Nc1ccccc1C(=O)Nc1ccc(Br)cn1)c1ccccc1Cl,2,2,44*,nt,nt,nt,GRK2 confirm 2=16;FAM quench CP2=100
O=C(/C=C/c1ccco1)Nc1ccc(-c2nc3ccccc3[nH]2)cc1,nt,nt,49*,-1,-1,124,
